The values that follow come from PubChem BioAssay (Tox21).

The nature of test [1]: qHTS assay to test for compound auto fluorescence at 535 nm (green) in HEK293 cells (AID 720680). Also: potency is read from the fitted curve at half-maximal effect. Particulars: green autofluorescence 485/535 nm; series mostly up to 91.3 µM. (qHTS replaces the single test concentration by a dilution series.)
Test [2] can be described thus: qHTS assay to test for compound auto fluorescence at 460 nm (blue) in HEK293 cell free culture (AID 720681). The conditions noted are these: cell-free medium, autofluorescence 405/460 nm (blue); series mostly up to 91.3 µM. In short, it runs like this:
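Compounds were added to cell-free DMEM with 10% FBS and fluorescence read directly. The blue channel used 405 nm excitation and 460 nm emission, with triamterene as the reference fluorophore.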

Test [3] is described as follows: qHTS assay to test for compound auto fluorescence at 535 nm (green) in HEK293 cell free culture (AID 720682). Also: potency is read from the fitted curve at half-maximal effect. Particulars: cell-free medium, green autofluorescence 485/535 nm; series mostly up to 91.3 µM. Put shortly: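 DMEM + 10% FBS, cell-free; cpd or DMSO pinned in; Ex485/Em535 read; output as fluorescein-equivalent signal.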
Test [4] can be described thus: qHTS assay to test for compound auto fluorescence at 590 nm (red) in HEK293 cell free culture (AID 720683). Particulars: cell-free medium autofluorescence, Ex540/Em590 red; series mostly up to 91.3 µM. Put shortly:
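Cell-free wells of DMEM with 10% FBS received compound, and intrinsic fluorescence was read at excitation/emission 540/590 nm. Values expressed as equivalence to Rose Bengal sodium.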

Test [5] can be described thus: qHTS assay to test for compound auto fluorescence at 590 nm (red) in HepG2 cell free culture (AID 720684). Particulars: cell-free medium autofluorescence, red 540/590 nm; series mostly up to 91.3 µM. In short, it runs like this:
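Compound was pinned into wells holding MEM with 10% FBS and no cells, and red fluorescence was read at Ex/Em 540/590 nm. Signal is expressed as auto fluorescence equivalency relative to Rose Bengal sodium.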

Test [6] is described as follows: qHTS assay to test for compound auto fluorescence at 460 nm (blue) in HepG2 cell free culture (AID 720685). The conditions noted are these: Cell-free culture medium, blue autofluorescence 405/460 nm; series mostly up to 91.3 µM. Put shortly: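 Compound (23 nL) or DMSO pinned into cell-free MEM with 10% FBS; blue fluorescence read at 405/460 nm excitation/emission, expressed as auto-fluorescence equivalency to triamterene.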

Test [7] is described as follows: qHTS assay to test for compound auto fluorescence at 535 nm (green) in HepG2 cell free culture (AID 720686). Also: potency is read from the fitted curve at half-maximal effect. Particulars: Cell-free medium, green autofluorescence 485/535 nm; series mostly up to 91.3 µM.
A short description of test [8]: qHTS assay to test for compound auto fluorescence at 460 nm (blue) in HepG2 cells (AID 720687). The conditions noted are these: autofluorescence 405/460 nm, 1 h; series mostly up to 91.3 µM. Put shortly:
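HepG2 cells in MEM with 10% FBS, attached overnight at 37 C, were exposed to compound or DMSO for 1 hr at 37 C, 5% CO2. Blue fluorescence was read at 405/460 nm, with triamterene as reference fluorophore.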

Test [9] has as its target Glucocorticoid receptor (Homo sapiens) (UniProt P04150). Nature of the test: qHTS assay to identify small molecule agonists of the glucocorticoid receptor (GR) signaling pathway (AID 720691; active = well fitted activation curve with a large enough effect in the signal ratio in the repeat runs, not every such curve was filed as active; the % refers to the signal ratio). Particulars: GR-bla HeLa, beta-lactamase reporter ratio, 18 h; series mostly up to 62.4 µM. Put shortly: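 Agonist mode in a HeLa line carrying a GRE-controlled beta-lactamase reporter. Compounds act for 18 h at 37 C before a 2 h room-temperature FRET substrate step and fluorescence reading.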

Test [10] shares this target. Nature of the test: qHTS assay to identify small molecule antagonists of the glucocorticoid receptor (GR) signaling pathway (AID 720692; active = well fitted inhibition curve with a large enough effect in the signal ratio in the repeat runs, not every such curve was filed as active; the % refers to the signal ratio; also: potency is read from the fitted curve at half-maximal effect). The conditions noted are these: GR-bla HeLa, beta-lactamase FRET ratio, dexamethasone-stimulated, 18 h; series mostly up to 58.5 µM. Put shortly:
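Cells plated, rested 4 h at 37 C/5% CO2; compounds in DMSO pin-transferred; dexamethasone added to 5 nM final; 18 h at 37 C; B/G FRET substrate added, 2 h room temperature; fluorescence measured.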

Molecules are shown by their SMILES. Records with an inconclusive call do not appear. Active and inactive are the calls of the source. Unless noted, calls follow the shape of the dose curve; as a rule, active = well fitted curve in the direction sought with a large enough effect in the repeat runs; inconclusive = weak or mixed curves; inactive = flat fitted curve, though single readings scatter.
Tags tell the direction and shape of the fitted curve or compound fluorescence and quenching.

Chain of Glucocorticoid receptor (Homo sapiens) (P04150 whole entry, looked up): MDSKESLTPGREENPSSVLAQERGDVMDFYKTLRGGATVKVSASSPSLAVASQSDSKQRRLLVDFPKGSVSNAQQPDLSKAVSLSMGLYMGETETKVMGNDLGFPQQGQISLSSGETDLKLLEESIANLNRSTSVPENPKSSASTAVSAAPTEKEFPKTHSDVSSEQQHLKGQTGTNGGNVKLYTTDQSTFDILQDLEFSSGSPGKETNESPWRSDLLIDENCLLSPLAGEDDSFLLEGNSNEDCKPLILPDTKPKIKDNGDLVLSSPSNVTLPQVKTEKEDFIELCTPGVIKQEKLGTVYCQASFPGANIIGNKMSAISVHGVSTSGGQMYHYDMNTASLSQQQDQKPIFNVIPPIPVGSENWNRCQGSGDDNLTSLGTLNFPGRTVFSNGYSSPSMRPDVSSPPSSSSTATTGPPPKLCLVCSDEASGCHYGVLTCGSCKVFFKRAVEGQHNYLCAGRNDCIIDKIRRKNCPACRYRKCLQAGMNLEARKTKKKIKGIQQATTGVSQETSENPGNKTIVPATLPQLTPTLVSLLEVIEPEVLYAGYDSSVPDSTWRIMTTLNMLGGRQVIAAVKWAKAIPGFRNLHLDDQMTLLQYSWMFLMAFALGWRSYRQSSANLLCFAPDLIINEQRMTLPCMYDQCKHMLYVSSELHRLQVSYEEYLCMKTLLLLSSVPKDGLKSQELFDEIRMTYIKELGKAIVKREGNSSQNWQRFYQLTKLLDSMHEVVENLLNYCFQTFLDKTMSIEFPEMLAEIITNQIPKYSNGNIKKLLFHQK

Consider `O=c1c(O)c(-c2ccc(O)cc2O)oc2cc(O)cc(O)c12`, for which the Potency result in test [1], in test [2], in test [3], in [4], in test [5] and in test [6] was “inactive” each time. Further, the Potency entry in [7], in test [8], in test [9] and in test [10] was “inactive” throughout.
`NC(=O)c1cccc([N+](=O)[O-])c1`: the Potency entry in [1], in test [2], in [3], in [4], in test [5] and in test [6] was “inactive” throughout. Besides, the Potency result in test [7], in test [8], in test [9] and in test [10] was “inactive” each time.
Take `ClCCl`: the Potency entry in test [1], in test [2], in [3], in test [4], in test [5] and in [6] was “inactive” each time. The Potency entry in [7], in test [8], in test [9] and in test [10] was “inactive” throughout.
With `C/C=C/C=C/COC(=O)C(C)C`, the Potency result in [1], in test [2], in [3], in test [4], in test [5] and in test [6] was “inactive” each time. Further, the Potency result in test [7], in test [8] and in [9] was “inactive” in each case. The Potency in [10] was 34.7 µM (active).
Turning to `CCCC(=O)OC(C)(C)Cc1ccccc1`, the Potency entry in [1], in test [2], in test [3], in test [4], in [5] and in test [6] was “inactive” in each case. Moreover, the Potency result in [7], in test [8], in [9] and in test [10] was “inactive” throughout.
Consider `C=CC(C)(CCC=C(C)C)OC=O` (stereo not given), for which the Potency result in test [1], in test [2], in test [3], in test [4], in test [5] and in test [6] was “inactive” in each case. Besides, the Potency entry in test [7], in [8], in test [9] and in [10] was “inactive” in each case.
As for `Cc1nc2n(c(=O)c1CCN1CCC(c3noc4cc(F)ccc34)CC1)CCCC2`, the Potency result in [1], in test [2], in [3], in [4], in [5] and in test [6] was “inactive” throughout. The Potency result in [7], in [8], in test [9] and in [10] was “inactive” in each case.
For the compound `CN1CCN(Cc2cc(-c3ccc4[nH]c(=O)oc4c3)co2)[C@@H](c2ccc(F)cc2)C1`, the Potency entry in test [1], in test [2], in [3], in [4], in [5] and in [6] was “inactive” in each case. For the same compound, the Potency result in test [7], in test [8] and in [9] was “inactive” throughout. Also, the Potency in test [10] is 42 µM (active).
Take `Cc1ccc(O)c(N)c1`: the Potency entry in [1], in [2], in [3], in [4], in test [5] and in test [6] was “inactive” in each case. The Potency entry in [7], in [8], in test [9] and in test [10] was “inactive” each time.
For `Cc1ccc(C(C)C)cc2c(C)ccc1-2`, the Potency result in [1], in [2], in [3], in [4], in test [5] and in [6] was “inactive” throughout. For the same compound, the Potency result in test [7], in test [8], in test [9] and in test [10] was “inactive” each time.
For the compound `CC1(C)CCC[C@]2(C)[C@H]3CC(=O)O[C@]3(C)CC[C@@H]12`, the Potency result in [1], in test [2], in [3], in test [4], in test [5] and in test [6] was “inactive” throughout. The Potency result in test [7], in test [8], in test [9] and in [10] was “inactive” each time.
Consider `CN1CCCCC1CCN1c2ccccc2Sc2ccc(S(C)=O)cc21` (stereo not given), for which the Potency entry in test [1], in [2], in test [3], in [4], in test [5] and in [6] was “inactive” each time. Besides, the Potency entry in test [7], in test [8], in [9] and in [10] was “inactive” throughout.
In the case of `COc1cc(/C=C/c2ccccc2)oc(=O)c1`, the Potency result in test [1], in test [2], in test [3], in test [4], in test [5] and in test [6] was “inactive” throughout. Moreover, the Potency entry in [7], in test [8], in test [9] and in [10] was “inactive” each time.
For `CC(C)CCCCCOC(=O)CCS`, the Potency entry in [1], in test [2], in [3], in test [4], in test [5] and in test [6] was “inactive” each time. For the same compound, the Potency result in test [7], in test [8], in [9] and in test [10] was “inactive” each time.
Turning to `O=C1OC2(c3ccc(O)cc3Oc3cc(O)ccc32)c2ccc(N=C=S)cc21`, the Potency is 39.8 µM [fluorescent] (active) in test [1], 39.8 µM [fluorescent] (active) in test [3] and 35.5 µM [fluorescent] (active) in test [7]. Also, the Potency entry in [2], in test [4], in [5], in test [6], in [8] and in test [9] was “inactive” each time. For the same compound, the Potency entry in test [10] was “inactive”.
